Source: PubChem
Rows were chosen to be rich in hits. Some 2.4% of all compounds tested hit in one or more screens of this group.
Pol iota inh – inhibitors of human DNA polymerase iota. Pol iota fluorescent replication assay, 10 min. Potency, µM (top dose mostly 115 µM), without a hit: at the highest dose activity, negative = inhibition, most hits filed as inhibitors. 390,000 tested, 1% active
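Fluorescent replication assay read twice, at 0 min and 10 min after adding 50 nM (final) substrate. Enzyme (10 nM) and compounds were first incubated 15 min at room temperature; enzyme-free buffer wells were negative controls.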
Pol beta inh – inhibitors of human DNA polymerase beta | Potency, µM (top dose mostly 114 µM), for inactives: top-dose activity change, negative = inhibition, most hits filed as inhibitors | Pol beta primer extension/strand displacement, fluorescence kinetic | AID 485314 | P06746 | 340,000 tested, 1.3% active; note: % is set by controls: 0 for no effect and ±100 for the full control effect
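Reaction started by 50 nM substrate onto compound-treated Pol beta (10 nM, 15 min preincubation, room temperature); plates read at 0 min and 10 min. Normalized concentration-effect data fitted by four-parameter Hill equation.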
WRN helicase inh – blocks human WRN helicase. Q14191. WRN helicase unwinding, fluorescent forked duplex, kinetic. Potency, µM (highest dose often 114 µM), for the others: top-dose activity change, negative = inhibition, usual class: inhibitors. 360,000 tested, 0.46% active; note: % is set by controls: 0 for no effect and ±100 for the full control effect; nearly all actives have a fitted effect of over 55% in size
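Kinetic fluorescence helicase assay: unwinding of a quenched forked DNA duplex (100 nM final) with 2 mM ATP final raises red fluorescence (525/598 nm). Compounds sat 15 min at room temperature with 20 nM WRN beforehand.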
POLH inh – blocks human DNA polymerase eta activity; AID 588591; 390,000 tested, 1.2% active; Potency, µM (top dose mostly 114 µM), for inactives: at the top dose activity change, negative = inhibition, actives largely listed as inhibitors; recombinant Pol eta, fluorescent DNA replication assay; note: % is set by controls: 0 for no effect and ±100 for the full control effect
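Fluorescent replication assay: 50 nM final substrate added after a 15 min room-temperature compound preincubation with 10 nM enzyme. Signal taken at 0 min and again at 10 min.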
POLK inh – DNA polymerase kappa (human) inhibition. Potency, µM (highest dose often 107 µM), for inactives: at the top dose activity, negative = inhibition, hits mostly inhibitors. 400,000 tested, 0.53% active. purified Pol kappa, fluorescent DNA synthesis assay, 10 min. AID 588579; note: % is set by controls: 0 for no effect and ±100 for the full control effect
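Inhibition of 10 nM Pol kappa is measured by a fluorescent read-out at 0 and 10 min following addition of 50 nM substrate (final), with a 15-min room-temperature compound preincubation.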
FEN1 inhibitor – blocks human flap endonuclease 1 | P39748 | Potency, µM (doses to about 114 µM), for the others: at the highest dose activity change, negative = inhibition, actives largely listed as inhibitors | Recombinant FEN1 flap cleavage, fluorescence, 15 min | 390,000 tested, 0.35% active; note: % is set by controls: 0 for no effect and ±100 for the full control effect; nearly all actives have a fitted effect of over 65% in size
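Quantitative HTS format: each compound was titrated, incubated with 10 nM nuclease for 15 min at room temperature, then challenged with flap substrate at 50 nM final. Signal change over 15 min gave concentration–effect curves.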
Numbers without * were called inactive; [ ] = remark or other dose. Calls come from the whole dose curve; as a rule, active = well fitted curve in the direction sought with a large enough effect; inconclusive = small, poorly fitted or top-dose-only effect, or another doubt; inactive = no such curve, though single readings can be large; an effect the other way counts as inactive or inconclusive. Potency is the fitted concentration of half-maximal effect.

How did CCOc1ccc(C2NC(=O)NC(c3ccccc3)=C2C(C)=O)cc1OC (stereo not given) do in these assays?
Pol iota inh: 27%; Pol beta inh: 8%; WRN helicase inh: 2%; POLH inh: -13%; POLK inh: -4%; FEN1 inhibitor: -5%

How did Cc1ccc(C(=O)NCc2ccco2)cc1 do in these assays?
Pol iota inh: 64%; Pol beta inh: -1%; WRN helicase inh: 0%; POLH inh: -15%; POLK inh: -15%; FEN1 inhibitor: -1%

Results for O=c1[nH]c(CN2CCc3ccccc32)nc2scc(-c3cccs3)c12 ?
Pol iota inh: -8%; Pol beta inh: 40µM*; WRN helicase inh: -17%; POLH inh: -4%; POLK inh: -19%; FEN1 inhibitor: -18%

What do the screens show for `CCOC(=O)c1ccccc1S(=O)(=O)N1CCN(c2nc(-c3cccs3)nc3ccccc23)CC1`?
Pol iota inh: -2%; POLK inh: -5%; FEN1 inhibitor: -14%

How did Cc1sc(-n2c(C)cc(C=O)c2C)c(C(=O)O)c1C do in these assays?
Pol iota inh: 35µM*; Pol beta inh: inconclusive; WRN helicase inh: -25%; POLH inh: 50µM*; POLK inh: -25%; FEN1 inhibitor: 5%

What do the screens show for `CN(c1ccc(-c2csc(NC(=O)C3CC(=O)N(Cc4ccco4)C3)n2)cc1)S(C)(=O)=O` (stereo not given)?
Pol iota inh: 45µM*; WRN helicase inh: -14%; POLH inh: 50µM*; POLK inh: inconclusive; FEN1 inhibitor: -13%

What do the screens show for `Cc1ccccc1C(c1c(C)n(C)n(-c2ccccc2)c1=O)c1c(C)n(C)n(-c2ccccc2)c1=O`?
Pol iota inh: -15%; Pol beta inh: 1%; POLH inh: -8%; POLK inh: -17%; FEN1 inhibitor: -5%

What do the screens show for `C/C(=N/Nc1ccc(C(=O)O)cc1)c1ccc(O)c(O)c1O`?
Pol iota inh: -13%; Pol beta inh: 22µM*; WRN helicase inh: inconclusive; POLH inh: inconclusive; POLK inh: -27%; FEN1 inhibitor: inconclusive

What do the screens show for `Cc1c(Cl)cccc1NC(=S)N1CCN(C(=O)c2ccco2)CC1`?
Pol iota inh: 18%; Pol beta inh: 79µM*; WRN helicase inh: -31%; POLH inh: -3%; POLK inh: 3%; FEN1 inhibitor: 9%

Results for CC(C)C[C@H](NC(=O)[C@H](CO)NC(=O)CNC(=O)[C@H](CCCCN)NC(=O)[C@H](CCCN=C(N)N)NC(=O)[C@H](C)NC(=O)[C@H](Cc1ccccc1)NC(=O)[C@@H](N)CCCN=C(N)N)C(=O)N[C@@H](CCCN=C(N)N)C(=O)N[C@@H](CCC(N)=O)C(=O)N[C@@H](CCCCN)C(=O)N[C@@H](CC(N)=O)C(=O)N[C@H](C(=O)O)C(C)C ?
POLK inh: 10%[60.1 µM]

Results for COc1cc(/C=N/NC(=O)c2ccc(CSc3nc4ccccc4[nH]3)cc2)cc(OC)c1OC ?
Pol iota inh: inconclusive; Pol beta inh: 10µM*; WRN helicase inh: -20%[57.1 µM]; POLH inh: inconclusive; POLK inh: inconclusive; FEN1 inhibitor: -31%

How did O=C1/C(=C\c2ccc(Br)o2)SC(=Nc2ccccc2)N1c1ccccc1 do in these assays?
Pol iota inh: inconclusive; Pol beta inh: 0.4µM*; WRN helicase inh: -32%; POLH inh: -28%; POLK inh: inconclusive; FEN1 inhibitor: 4%

How did CN(C)S(=O)(=O)N(CC(=O)N(Cc1ccccc1)Cc1ccccc1)c1ccccc1 do in these assays?
Pol iota inh: inconclusive; Pol beta inh: 22µM*; WRN helicase inh: -27%[57.1 µM]; POLH inh: inconclusive; POLK inh: inconclusive; FEN1 inhibitor: -4%

Results for CC1CCCC(NC(=O)COC(=O)c2ccc([N+](=O)[O-])o2)C1C (stereo not given) ?
Pol iota inh: inconclusive; WRN helicase inh: 2%; POLH inh: -9%; POLK inh: -24%; FEN1 inhibitor: inconclusive

How did CC1(C)CCC(C)(C)c2cc(C(=O)Nc3ccc(C(=O)O)cc3)ccc21 do in these assays?
POLK inh: 7%[19.4 µM]

Results for COc1cccc(Cn2c(C)c(CNCc3ccccc3Cl)c(C(=O)O)c2C)c1 ?
Pol iota inh: 22%; Pol beta inh: inconclusive; POLH inh: -8%; POLK inh: -13%; FEN1 inhibitor: 8%
